In all, about 310,000 compounds went through this assay and about 14,000 (4.5%) showed an effect of 50% or more. The effect is printed as a negative number. What follows is part of a selection rich in strong results, with near analogues and random picks from the rest.
molecular target: human ether-à-go-go-related gene (hERG) potassium channel (human, UniProt Q12809); experiment: primary screen, population patch clamp on CHO cells stably expressing hERG; higher = less effect of the substance
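Further: peak tail current of the secondary pulse compared with the same well before compound.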

human ether-à-go-go-related gene (hERG) potassium channel, sequence (Q12809 whole entry, looked up): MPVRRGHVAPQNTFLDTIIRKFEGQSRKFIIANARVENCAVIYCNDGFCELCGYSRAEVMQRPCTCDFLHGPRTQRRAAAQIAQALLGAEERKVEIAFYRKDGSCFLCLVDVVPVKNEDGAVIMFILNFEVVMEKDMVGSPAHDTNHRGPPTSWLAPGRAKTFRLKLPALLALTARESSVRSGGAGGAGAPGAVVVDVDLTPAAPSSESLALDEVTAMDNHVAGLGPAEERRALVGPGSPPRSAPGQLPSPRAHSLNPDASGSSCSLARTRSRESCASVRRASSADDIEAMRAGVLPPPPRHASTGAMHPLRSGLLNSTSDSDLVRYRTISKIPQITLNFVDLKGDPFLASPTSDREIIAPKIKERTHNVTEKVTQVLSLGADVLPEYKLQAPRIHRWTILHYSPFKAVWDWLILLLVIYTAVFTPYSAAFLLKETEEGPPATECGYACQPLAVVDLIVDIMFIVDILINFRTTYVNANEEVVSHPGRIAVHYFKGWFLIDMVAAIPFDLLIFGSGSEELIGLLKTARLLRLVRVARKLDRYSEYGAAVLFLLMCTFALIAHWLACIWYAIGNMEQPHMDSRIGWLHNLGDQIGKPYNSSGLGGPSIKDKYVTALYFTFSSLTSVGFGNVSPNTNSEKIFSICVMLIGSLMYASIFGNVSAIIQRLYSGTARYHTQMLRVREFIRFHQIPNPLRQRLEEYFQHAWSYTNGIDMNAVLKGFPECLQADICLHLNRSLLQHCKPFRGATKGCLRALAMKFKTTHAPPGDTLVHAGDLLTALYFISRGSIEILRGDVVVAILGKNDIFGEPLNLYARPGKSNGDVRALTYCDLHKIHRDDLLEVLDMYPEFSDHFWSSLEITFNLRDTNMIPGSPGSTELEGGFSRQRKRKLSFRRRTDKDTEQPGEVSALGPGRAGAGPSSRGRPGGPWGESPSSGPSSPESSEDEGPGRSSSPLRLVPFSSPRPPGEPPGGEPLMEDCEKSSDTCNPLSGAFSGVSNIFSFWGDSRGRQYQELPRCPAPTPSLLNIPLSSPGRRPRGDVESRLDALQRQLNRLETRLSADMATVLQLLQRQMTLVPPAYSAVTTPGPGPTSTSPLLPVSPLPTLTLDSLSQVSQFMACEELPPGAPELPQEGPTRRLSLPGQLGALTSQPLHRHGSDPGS

SMILES	hERG current change (%, negative = inhibition) at 10uM
Cc1ccc(-c2csc3nc(SCC(=O)N(C)C)n(Cc4ccccc4)c(=O)c23)cc1	-26%
COc1ccc(CCC(=O)Nc2nc3ccccc3[nH]2)cc1	14.3%
Cc1ccc(CCNC(=O)c2ccc3nc4ccccc4c(=O)n3c2)cc1	6.08%
Cn1c(SCC(=O)NC2CC2)nnc1-c1ccco1	9.16%
Cc1ccc2cc(CN(CCCN(C)C)C(=S)NCc3ccccc3)c(=O)[nH]c2c1C	-50.3%
COc1ccc(S(=O)(=O)CCC(=O)Nc2c(C)cccc2C)cc1	23%
CCCCN(C)C(=O)c1nc2ccccn2c1CN1CCN(C/C=C/c2ccccc2)CC1	-83.9%
CC1CCCCC12NC(=O)N(Cn1nnc3ccccc3c1=O)C2=O (stereo not shown)	-17.2%
COc1ccc(-c2csc(Nc3cccc(C)n3)n2)cc1C	5.87%
COc1ccc(S(=O)(=O)N(CC(=O)N2CCOCC2)c2cc(Cl)ccc2OC)cc1OC	-16.6%
O=C(NN1CC(C(=O)OCc2ccc(Cl)cc2Cl)CC1=O)c1ccccc1 (stereo not shown)	-16.5%
O=C(NCc1cccnc1)C1CCCN(S(=O)(=O)c2ccc(Cl)cc2)C1 (stereo not shown)	-26.9%
CN1CCC(Oc2ccc(Sc3ccccc3)cc2)CC1.Cl	-67%
CCN(CC)S(=O)(=O)c1ccc2c(c1)nc(SCC(=O)N1CCCCCC1)n2-c1ccc(OC)cc1	-21%
CCOCCn1c(CN2CCN(c3ccccc3)CC2)nc2c1c(=O)n(C)c(=O)n2C	-22.1%
O=C(/C=C/c1ccc(Cl)cc1)NCCN1CCOCC1	-24%
CCN(CCC(=O)Nc1cc(OC)cc(OC)c1)Cc1ccccc1	-65.1%
COc1cccc(NC(C)(C)c2nnnn2-c2c(C)cccc2C)c1	-63.4%
COC(=O)C1=CO[C@@H](C)[C@@H]2CN(CCc3c[nH]c4ccccc34)CC[C@H]12	-57%
Cn1c(=O)c(=O)n(C)c2cc(N3CCOCC3)c(NS(=O)(=O)c3ccc([N+](=O)[O-])cc3)cc21	2.58%
COCCn1c(SCC(=O)Nc2c(C)n(C)n(-c3ccccc3)c2=O)nnc1-c1ccncc1	5.95%
Cc1cccc(Nc2nc(N)c([N+](=O)[O-])c(N3CCC(C)CC3)n2)c1	-15.7%

SMILES	hERG current change (%, negative = inhibition) at 10uM
COC(=O)CN1C(=O)[C@H]2[C@@H](c3ccc(C)o3)N3C(=O)CN(Cc4ccccn4)C(=O)[C@@]3(Cc3ccccc3)[C@H]2C1=O	21.5%
COc1ccc(NC(=S)N2CCC(c3nc4ccc(Cl)cc4[nH]3)CC2)c(OC)c1	-42.6%
Cc1ccc([N+](=O)[O-])cc1N=C(c1cccc([N+](=O)[O-])c1)N1CCOCC1	-26%
CC1(c2nnc(Cc3ccccc3)o2)CC(c2cccnc2)=NO1 (stereo not shown)	3.26%
CN(Cc1nc2ccccc2c(=O)[nH]1)C(=O)c1ccccc1OCc1ccc(Cl)cc1	-58.2%
CCOC(=O)c1sc2ncn(C(CC)C(=O)OC)c(=O)c2c1C (stereo not shown)	9.35%
Cc1ccc(-c2cc([C@H]3[C@@H]4C=CCC[C@@]4(C)C(=O)N3Cc3ccccc3)ccc2F)cc1	8.75%
COc1cc(C(=O)NC(C)c2ccc(-n3ccnc3)cc2)cc(OC)c1C (stereo not shown)	-72.9%
O=C(Cn1nnc(-c2ccccc2NC(=O)c2ccccc2F)n1)NCc1ccco1	10.1%
O=C(Nc1ccc(NC(=O)C2CCCCC2)cn1)c1ccco1	4.68%
CC1CN(C(=O)c2cccc(COc3ccccc3Cl)c2)CC(C)O1 (stereo not shown)	-49.3%
C[C@H](O)[C@@]1(O)CC[C@H]2[C@@H]3CC[C@@H]4C[C@H](O)CC[C@]4(C)[C@H]3CC[C@@]21C	-0.0961%
O=C(NCCN1C(=O)S/C(=C\c2ccccc2)C1=O)C1CCN(S(=O)(=O)c2cccs2)CC1	-23.8%
O=c1[nH]c(=O)n(Cc2ccco2)c(O)c1C=NCc1ccco1	3.46%
N#CC(C#N)C(c1ccsc1)c1c(-c2ccccc2)[nH][nH]c1=O (stereo not shown)	-3.36%
Fc1ccccc1N1CCN(Cc2nc(-c3ccccc3)no2)CC1	-6.65%
Nc1nc(CN2CCN(Cc3ccccc3)CC2)nc(Nc2ccc3c(c2)OCCO3)n1	-74.8%
CN1CCC(Oc2ccccc2Sc2ccccc2)CC1.O=C(O)C(=O)O	-64.5%
CCOC(=O)CCN(Cc1ccccc1)S(=O)(=O)c1csc(C(N)=O)c1	-22.4%
O=C(Nc1cc(Cl)cc(Cl)c1)C1CCC(=O)N1Cc1ccccc1Cl (stereo not shown)	8.65%
Cc1cc(C)c2nc(N3CCC(C(=O)NCCCN4CCCC4=O)CC3)sc2c1	-25.5%
NCC(O)COCCC12CC3CC(CC(C3)C1)C2 (stereo not shown)	-1.48%

SMILES	hERG current change (%, negative = inhibition) at 10uM
COc1ccc(S(=O)(=O)Cc2ccc(C(=O)N3CCN(c4cccc(C)c4C)CC3)o2)cc1	-30.6%
CCOc1ccc(S(=O)(=O)N(C)CC(=O)NCc2ccc3c(c2)OCO3)cc1	-64.4%
CNC(=S)N/N=C/c1ccc(N2CCOCC2)s1	51.6%
COc1ccccc1/C=C/C(=O)OCC(=O)c1cc(C)n(C)c1C	-0.348%
CCOc1ccc(C(=O)CCC(=O)Nc2ncccc2O)cc1	5.51%
COc1ccccc1NC(=O)C(=O)N(c1cccnc1)C(C(=O)NC(C)(C)C)c1ccccc1 (stereo not shown)	18.7%
Cn1c(-c2cccc([N+](=O)[O-])c2)cnc1NCc1cccc([N+](=O)[O-])c1.O=C(O)C(=O)O	-77.8%
COC(=O)c1cccc(N(C(=O)CNC(=O)c2ccco2)C(C(=O)NC2CCCC2)c2ccco2)c1 (stereo not shown)	6.89%
O=C(O)c1cccc(Nc2ncnc3ccc(Br)cc23)c1	-1.55%
CCOc1ccc(CCNC(=O)COC(=O)/C=C/c2ccc(OC(F)F)c(OC)c2)cc1OCC	-15.2%
CCCCc1cc(=O)oc2cc(OCC(=O)N[C@@H](Cc3ccccc3)C(=O)O)ccc12	6.13%
O=C(Cn1cc(-c2nnnn2-c2ccc(Cl)cc2)c(=O)c2ccccc21)c1ccccc1	4.29%
COc1ccc(CN2CCCC(C(=O)c3ccc(Cl)cc3)C2)c(O)c1 (stereo not shown)	-67.7%
COc1ccc(OC)c(NC(=O)CSc2nnc(C3CCCCC3)o2)c1	-19%
O=C(COc1ccccc1)N1CCN(S(=O)(=O)c2cccc([N+](=O)[O-])c2)CC1	-47.3%
Cc1nn(CCc2nn[nH]n2)c2nc(-c3ccccc3)cc(C(F)(F)F)c12	19.3%
Cc1ccc(CC(=O)Nc2cc(C)ccn2)cc1	11.2%
C/C(=N\OCC(=O)OC(C)C(=O)Nc1ccc(C(N)=O)cc1)c1ccc2c(c1)OCO2 (stereo not shown)	9.34%
COc1ccccc1NC(=O)C1=C(C)Nc2nnnn2C1c1cc(Br)ccc1OC (stereo not shown)	-0.22%
COc1ccc(S(=O)(=O)n2c(CCN3CCOCC3)nc3ccccc32)cc1	-59.2%
CN(C)c1ccc(C=C2C(=O)NC(=O)NC2=O)cc1[N+](=O)[O-]	30.8%
O=C(NCCN1CCOCC1)c1cc(-c2cccc(Cl)c2)on1	-4.73%

SMILES	hERG current change (%, negative = inhibition) at 10uM
Cn1c(N2CCOCC2)cc(=O)n(C)c1=O	-18.2%
CC(C)(C)OC(=O)NCCCC[C@H](NC(=O)c1nc[nH]c1C(=O)NC(c1ccccc1)c1ccccc1)C(=O)OC(C)(C)C	8.48%
Cc1cc(C)nc(/N=C(\N)Nc2cc([N+](=O)[O-])ccc2C)n1	-49%
CC(=O)N(CCN(C)C)c1nc2cc3c(cc2s1)OCCO3.Cl	10.6%
CC1=C/C(=N\OS(=O)(=O)c2ccccc2)C(C)=CC1=O	-9.37%
Cc1onc(COc2ccccc2O)c1Br	11.2%
Cc1cc(Cl)ccc1NC(=O)CN1C(=O)CSc2ccc(S(=O)(=O)N3CCOCC3)cc21	-18.7%
Cl.Clc1ccc(Cn2c(CN3CCCC3)nc3ccccc32)cc1	-74.4%
Cc1ccc(CNC(=O)CCC2CCCN(C(=O)CCC(F)(F)F)C2)o1 (stereo not shown)	3.62%
COc1cc(C(=O)NCCNC(=O)c2ccc(C)nc2)cc(OC)c1OC	11.8%
O=C(CN1C(=O)COc2ccccc21)NCCCN1CCN(c2ccccc2F)CC1	-10.7%
COc1ccc2c(c1OC)C(=O)N(C(C)C(=O)O)C2=O (stereo not shown)	10.1%
O=C(CC(CC(=O)c1ccccc1)c1ccccc1)c1ccccc1	0.181%
Cc1ccc(C)c2[nH]c(=O)c(CN(CCN3CCCC3)C(=O)Nc3cccc(Cl)c3)cc12	-74.1%
C=CCOc1ccc(/C=C/C(=O)OCC(=O)NCCc2ccccc2)cc1	8.61%
O=S(=O)(c1ccc(-c2csc(=Nc3ccccc3)n2CCCN2CCOCC2)cc1)N1CCOCC1	-40.9%
COCCCC1CCN(Cc2nc(Cc3ccccc3Cl)no2)CC1	5.07%
Clc1cccc(CN2CCCCCC2)c1	12.3%
CN(C)CCN(C(=O)CCS(=O)(=O)c1ccccc1)c1nc2cc3c(cc2s1)OCO3.Cl	7.43%
CCOC(=O)c1cnc2c(C)c(Cl)ccc2c1NCCCN1CCOCC1	-49.2%
Cc1c(C(=O)N2CCC3(CC2)OCCO3)sc2ncnc(N3CCN(c4ccccn4)CC3)c12	-44.2%
O=C(OCC(=O)N1CCN(c2ccccc2)CC1)c1ccc(Cl)cc1[N+](=O)[O-]	-63.6%

Source: article PMC4336329 (PLoS ONE, 2015)
